Inconclusive results are not listed. The source made the active and inactive calls. Unless noted, calls come from the whole dose curve; as a rule, active = well fitted curve in the direction sought with a large enough effect in the repeat runs; inconclusive = weak or mixed curves; inactive = no such curve, though single readings can be large; an effect the other way counts as inactive or inconclusive.
How the values were obtained:
[1] = qHTS assay to identify small molecule agonists of the androgen receptor (AR) signaling pathway in the presence of an antagonist - cell viability counter screen (AID 1259379);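 note: MDA-kb2 human breast cancer cells carrying an MMTV luciferase reporter; series mostly up to about 92 µM; nearly all actives have a fitted effect of over 25% in size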
How it was run: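 MDA-kb2 cells (MMTV-luciferase, AR/GR), 3,000/well, 5 h attachment, then 3.0 µM nilutamide (final) and compounds at 15 concentrations. Viability by CellTiter-Fluor fluorescence after 16 h at 37 °C, 0% CO2, in the reporter wells.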

[2] = qHTS assay to identify small molecule antagonists of the estrogen receptor beta (ER-beta) signaling pathway - cell viability counter screen (AID 1259382);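 note: HEK293T cells carrying ER-beta-UAS-bla reporter stimulated with estradiol; series mostly up to about 92 µM; nearly all actives have a fitted effect of over 55% in size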
How it was run: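 ER-beta-UAS-bla HEK293T cells in 2% charcoal-stripped FBS medium, treated with compound plus 1 nM 17-beta-estradiol for 16 h at 37C. Viability read by CellTiter-Glo luminescence after 30 min at room temperature in the same wells.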

[3] = qHTS assay to identify small molecule agonists or antagonists of the thyroid stimulating hormone receptor (TSHR) signaling pathway - wild type cell line counter screen (AID 1259384; calls by dose curve)
How it was run: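 Wild-type HEK293 cells were plated 18 h at 37 C/5% CO2, pin-dosed with compound plus Ro20-1724 medium, held 30 min at room temperature, then given cAMP-d2 and anti-cAMP-cryptate; fluorescence was read after 1 h. Fifteen concentrations, triplicate.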

[4] = target: Thyrotropin receptor (Homo sapiens) (UniProt P16473); test: qHTS assay to identify small molecule antagonists of the thyroid stimulating hormone receptor (TSHR) signaling pathway (AID 1259385; calls by dose curve; note: nearly all actives have a fitted effect of over 20% in size)
How it was run: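 TSHR-HEK293 cells were plated and held 18 h at 37C/5% CO2, then given compound plus Ro20-1724 and stimulated with TSH at 1.5 ng/mL final. After 30 min at room temperature, cAMP was detected with cAMP-d2/anti-cAMP-cryptate (1 h) by fluorescence.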

[5] = qHTS assay to identify small molecule agonists of the estrogen receptor alpha (ER-alpha) signaling pathway in the presence of an antagonist - cell viability counter screen (AID 1259386);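 note: series mostly up to about 92 µM; cells exposed to compounds for 22 h at 37 °C before the viability read; nearly all actives have a fitted effect of over 30% in size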
How it was run: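 Cell viability in VM7Luc4E2 cells (endogenous full-length ER-alpha) measured by CellTiter-Fluor fluorescence in the same wells as the luciferase screen. Cells pre-cultured 5 days in charcoal-stripped serum, then treated 22 h with compounds at 15 concentrations plus 10.0nM ICI-182,780.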

[6] = target: Progesterone receptor (Homo sapiens) (UniProt P06401); test: qHTS assay to identify small molecule agonists of the progesterone receptor (PR) signaling pathway (AID 1346784; calls by dose curve; note: nearly all actives have a fitted effect of over 30% in size)
How it was run: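 Using charcoal-stripped serum (2%) to limit endogenous steroids, PR-UAS-bla HEK 293T cells received compounds for 16 hr at 37C after 6 hr plating; beta-lactamase FRET fluorescence was recorded following 2 hr substrate loading at room temperature.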

[7] = target: Progesterone receptor (Homo sapiens) (UniProt P06401); test: qHTS assay to identify small molecule antagonists of the progesterone receptor (PR) signaling pathway (AID 1346795; active = well fitted inhibition curve with a large enough effect in the signal ratio in the repeat runs, not every such curve was filed as active; the % refers to the signal ratio)
How it was run: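 Inhibition of R5020-induced (1 nM final) beta-lactamase reporter signal in PR-UAS-bla HEK293T cells was scored by FRET fluorescence after overnight (16 hr) compound treatment.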

[8] = qHTS assay to identify small molecule antagonists of the progesterone receptor (PR) signaling pathway - cell viability counter screen (AID 1346798); note: series mostly up to about 92 µM; nearly all actives have a fitted effect of over 50% in size
How it was run: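 ATP content as viability readout: CellTiter-Glo luminescence, 30 min room temperature, in PR-UAS-bla HEK293T cells after 16 hr compound/R5020 treatment at 37C and 5% CO2.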

[9] = qHTS assay to identify small molecule antagonists of the TGF-beta/Smad signaling pathway - cell viability counter screen (AID 1346824); note: nearly all actives have a fitted effect of over 50% in size
How it was run: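 SBE-bla HEK 293T cells were plated overnight at 37 C, then given compounds in DMSO plus TGF-beta1 (added as 0.25 ng/mL solution) for 5 hr. After the bla read, CellTiter-Glo was added to the same wells and luminescence read after 30 min at room temperature.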

[10] = qHTS assay to identify small molecule agonists of the TGF-beta/Smad signaling pathway - cell viability counter screen (AID 1346829); note: top concentration of the series differs between compounds; nearly all actives have a fitted effect of over 45% in size
How it was run: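 CellTiter-Glo luminescence readout; SBE-bla HEK 293T cells, overnight plating, compound 5 hr at 37 C/5% CO2, then bla substrate 2 hr RT, then CellTiter-Glo 30 min RT.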

[11] = qHTS assay to identify small molecule agonists of the TGF-beta/Smad signaling pathway (AID 1346859; active = well fitted activation curve with a large enough effect in the signal ratio in the repeat runs, not every such curve was filed as active; the % refers to the signal ratio; note: series mostly up to about 77 µM)
How it was run: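 Stable Smad binding element-beta-lactamase HEK 293T cells; 5 hr compound exposure at 37 C under 5% CO2; 2 hr room-temperature substrate step; fluorescence excited at 405 nm, collected at 460 nm and 530 nm.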

[12] = target: Thyrotropin-releasing hormone receptor (Homo sapiens) (UniProt P34981); test: qHTS assay to identify small molecule agonists of the thyrotropin-releasing hormone receptor (TRHR) signaling pathway (AID 1346891; calls by dose curve; note: series mostly up to about 58 µM)
How it was run: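 In 1536-format, 1500 TRHR-Hek293 cells per well grew 18 h, took up calcium dye for 2 h at 37 °C, received compound, and were read kinetically; 15-point titrations, triplicates.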

[13] = Human pregnane X receptor (PXR) small molecule agonists, qHTS cell viability counter screen (AID 1346977); note: nearly all actives have a fitted effect of over 50% in size
How it was run: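 Readout is CellTiter-Fluor fluorescence from PXR-Luc HepG2 cells. Plated cells rested 5hr, then were treated with compounds for 24hr at 37C and 5% CO2, with reagent present during the last hour.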

[14] = qHTS assay to identify small molecule agonists of the estrogen receptor beta (ER-beta) signaling pathway - cell viability counter screen (AID 1259380); note: nearly all actives have a fitted effect of over 30% in size
How it was run: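 ER-beta-UAS-bla HEK293T cells in medium with 2% charcoal-stripped FBS, pre-incubated 6 hr, then treated 16 hr at 37C. Cytotoxicity read in the same wells by CellTiter-Glo luminescence after 30 min at room temperature.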

[15] = qHTS assay to identify small molecule agonists of the progesterone receptor (PR) signaling pathway - cell viability counter screen (AID 1346799; calls by dose curve; note: nearly all actives have a fitted effect of over 45% in size)
How it was run: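 Cytotoxicity in PR-bla HEK293T cells: 16 h compound, 37C; CellTiter-Glo added post-FRET read; luminescence after 30 min RT.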

[16] = target: Thyrotropin-releasing hormone receptor (Homo sapiens) (UniProt P34981); test: qHTS assay to identify small molecule antagonists of the thyrotropin-releasing hormone receptor (TRHR) signaling pathway (AID 1346877; active = well fitted inhibition curve with a large enough effect in the repeat runs, not every such curve was filed as active; note: series mostly up to about 51 µM)
How it was run: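 TRHR-expressing HEK293 cells loaded with calcium dye for 2 h at 37 C; compounds pre-incubated 5 min at room temperature before TRH challenge at 1 nM final. Intracellular calcium fluorescence read kinetically for 3 min; 15 concentrations in triplicate.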

[17] = target: Estrogen receptor (Homo sapiens) (UniProt P03372); test: qHTS assay to identify small molecule agonists of the estrogen receptor alpha (ER-alpha) signaling pathway in the presence of an antagonist (AID 1259383; calls by dose curve; note: top concentration of the series differs between compounds; nearly all actives have a fitted effect of over 15% in size)
How it was run: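 VM7Luc4E2 cells express endogenous full-length ER-alpha with an ERE-luciferase reporter and were hormone-deprived for 5 days. Compounds at 15 concentrations were added with 10.0nM ICI-182,780 for 22hr at 37C. Luminescence was read with ONE-Glo.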

Measured: Potency

Sequence of Estrogen receptor (Homo sapiens) (P03372 whole entry, looked up): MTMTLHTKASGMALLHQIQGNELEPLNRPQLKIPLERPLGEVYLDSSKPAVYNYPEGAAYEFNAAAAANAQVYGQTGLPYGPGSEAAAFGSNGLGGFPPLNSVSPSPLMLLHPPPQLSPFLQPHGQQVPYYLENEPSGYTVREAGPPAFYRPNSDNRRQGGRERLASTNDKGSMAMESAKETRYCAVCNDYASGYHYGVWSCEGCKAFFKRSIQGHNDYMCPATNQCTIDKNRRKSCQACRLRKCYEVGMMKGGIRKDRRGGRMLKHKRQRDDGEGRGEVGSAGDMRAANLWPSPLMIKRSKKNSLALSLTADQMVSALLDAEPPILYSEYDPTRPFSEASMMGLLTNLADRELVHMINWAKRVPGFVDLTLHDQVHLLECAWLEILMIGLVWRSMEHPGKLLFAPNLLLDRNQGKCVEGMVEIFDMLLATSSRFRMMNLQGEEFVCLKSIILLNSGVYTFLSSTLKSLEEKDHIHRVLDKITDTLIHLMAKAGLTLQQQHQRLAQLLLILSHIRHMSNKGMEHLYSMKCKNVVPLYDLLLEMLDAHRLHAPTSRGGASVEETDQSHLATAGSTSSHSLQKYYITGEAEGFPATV
Sequence of Thyrotropin receptor (Homo sapiens) (P16473 whole entry, looked up): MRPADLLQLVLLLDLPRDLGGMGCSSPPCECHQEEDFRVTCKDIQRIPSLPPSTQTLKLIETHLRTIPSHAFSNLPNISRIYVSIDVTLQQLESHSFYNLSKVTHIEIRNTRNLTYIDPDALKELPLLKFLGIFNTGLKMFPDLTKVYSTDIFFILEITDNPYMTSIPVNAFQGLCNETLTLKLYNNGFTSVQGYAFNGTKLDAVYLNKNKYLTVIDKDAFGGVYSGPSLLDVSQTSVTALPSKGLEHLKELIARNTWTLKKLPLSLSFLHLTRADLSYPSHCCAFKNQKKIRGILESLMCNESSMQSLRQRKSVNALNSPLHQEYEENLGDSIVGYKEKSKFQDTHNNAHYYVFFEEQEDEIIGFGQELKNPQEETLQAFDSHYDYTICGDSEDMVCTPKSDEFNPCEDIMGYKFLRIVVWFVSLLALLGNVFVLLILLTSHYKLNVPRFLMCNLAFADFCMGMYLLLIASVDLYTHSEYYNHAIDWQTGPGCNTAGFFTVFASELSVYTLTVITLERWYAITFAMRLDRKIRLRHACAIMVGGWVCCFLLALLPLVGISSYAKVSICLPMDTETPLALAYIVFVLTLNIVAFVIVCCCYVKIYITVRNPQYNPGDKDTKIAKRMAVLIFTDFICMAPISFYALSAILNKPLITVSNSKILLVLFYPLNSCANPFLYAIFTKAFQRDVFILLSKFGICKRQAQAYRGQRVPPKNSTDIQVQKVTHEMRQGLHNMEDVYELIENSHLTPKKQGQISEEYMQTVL
Sequence of Progesterone receptor (Homo sapiens) (P06401 whole entry, looked up): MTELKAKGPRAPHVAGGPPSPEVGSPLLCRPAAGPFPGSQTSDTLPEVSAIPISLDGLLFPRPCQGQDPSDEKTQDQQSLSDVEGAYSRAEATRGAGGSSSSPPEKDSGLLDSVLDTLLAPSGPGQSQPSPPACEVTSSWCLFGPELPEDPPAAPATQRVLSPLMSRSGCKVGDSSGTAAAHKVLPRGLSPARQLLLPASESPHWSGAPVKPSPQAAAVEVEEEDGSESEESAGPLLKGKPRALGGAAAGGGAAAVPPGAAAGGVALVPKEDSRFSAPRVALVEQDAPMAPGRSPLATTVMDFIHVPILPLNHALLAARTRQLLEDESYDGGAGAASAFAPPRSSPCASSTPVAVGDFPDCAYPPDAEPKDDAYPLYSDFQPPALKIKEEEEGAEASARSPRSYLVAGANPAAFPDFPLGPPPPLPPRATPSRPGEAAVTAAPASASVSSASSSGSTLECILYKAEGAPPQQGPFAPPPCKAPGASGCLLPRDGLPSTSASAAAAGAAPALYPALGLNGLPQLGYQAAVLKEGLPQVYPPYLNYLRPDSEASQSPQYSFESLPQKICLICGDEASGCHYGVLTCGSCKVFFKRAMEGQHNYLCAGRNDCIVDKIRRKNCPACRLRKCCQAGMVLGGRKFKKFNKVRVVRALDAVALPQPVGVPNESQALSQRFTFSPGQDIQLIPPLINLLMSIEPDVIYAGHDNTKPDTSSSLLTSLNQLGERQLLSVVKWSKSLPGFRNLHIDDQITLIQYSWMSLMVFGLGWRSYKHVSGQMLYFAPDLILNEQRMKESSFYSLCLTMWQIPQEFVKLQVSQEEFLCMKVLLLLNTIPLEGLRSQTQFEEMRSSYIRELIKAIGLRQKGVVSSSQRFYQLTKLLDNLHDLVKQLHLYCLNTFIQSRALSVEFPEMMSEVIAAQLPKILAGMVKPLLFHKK
Sequence of Thyrotropin-releasing hormone receptor (Homo sapiens) (P34981 whole entry, looked up): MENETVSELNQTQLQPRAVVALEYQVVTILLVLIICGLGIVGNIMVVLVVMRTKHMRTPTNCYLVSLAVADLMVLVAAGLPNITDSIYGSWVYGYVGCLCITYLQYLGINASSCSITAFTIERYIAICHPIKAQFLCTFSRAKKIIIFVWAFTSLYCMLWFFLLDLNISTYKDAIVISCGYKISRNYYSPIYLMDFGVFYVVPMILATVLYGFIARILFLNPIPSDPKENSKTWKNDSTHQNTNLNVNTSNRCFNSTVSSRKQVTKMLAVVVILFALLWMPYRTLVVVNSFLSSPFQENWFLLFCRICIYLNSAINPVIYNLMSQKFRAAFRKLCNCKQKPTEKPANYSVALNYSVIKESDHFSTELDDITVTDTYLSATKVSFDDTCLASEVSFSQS

NNCc1ccccc1
not listed: [14] | [15] | [16] | [17]
inactive: all other assays above

CCCCS(=O)(=O)Cl
not listed: [3] | [6] | [17]
inactive: all other assays above

COc1cccc([C@@]2(O)CCCC[C@@H]2CN(C)C)c1
not listed: [6] | [9] | [12] | [14] | [16]
inactive: all other assays above

N#CC(Br)(Br)C(N)=O
not listed: [3] | [10] | [17]
inactive: all other assays above

O=[N+]([O-])CCO
not listed: [1] | [3] | [4]
inactive: all other assays above

C[C@@H](N)[C@@H](O)c1ccccc1
not listed: [1] | [15] | [17]
inactive: all other assays above

O=C(Cl)c1ccccc1
not listed: [12] | [14]
inactive: all other assays above

CN1C(=O)COc2c(C(=O)NC3CN4CCC3CC4)cc(Cl)cc21 (configuration not stated)
not listed: [1] | [3] | [13]
inactive: all other assays above

O=C(NC(=O)c1c(F)cccc1F)Nc1cc(Cl)c(F)c(Cl)c1F
not listed: [1] | [9] | [14]
inactive: all other assays above

Cc1ccc(-c2nc3ccc(C)cn3c2CC(=O)N(C)C)cc1
not listed: [1] | [3] | [5] | [14] | [16]
inactive: all other assays above

CC(C)(N)Cc1ccc(Cl)cc1
not listed: [1] | [2] | [6] | [8] | [12] | [15] | [16]
inactive: all other assays above

CCCC(C)C1(CC)C(=O)N=C(S)NC1=O (configuration not stated)
not listed: [3] | [4] | [6] | [9] | [16] | [17]
inactive: all other assays above

C=CCC1(C(C)CC)C(=O)NC(=O)NC1=O (configuration not stated)
not listed: [1] | [7] | [9] | [12] | [16]
inactive: all other assays above

CCOC(=O)COc1ccc(Cl)cc1Cl
not listed: [1] | [11] | [14] | [17]
inactive: all other assays above

CCCCOC(C)=O
not listed: [12] | [14]
inactive: all other assays above

— PubChem BioAssay (Tox21)
